Only some compounds are listed: those with a hit (about 21% of all), similar ones and a draw of the others.
TDP1 cell CPT – DT40-hTDP1 cell growth loss with CPT | chicken DT40 Tdp1-/-;hTDP1 cells + 20 nM CPT, ATP luminescence, 48 h | Potency, µM (titrated, usually from 46.2 µM), for inactives: at the top dose activity change, negative = growth inhibition, most hits filed as inhibitors | 420,000 tested, 12% active | AID 686979; further: potency means the concentration at half of the fitted maximal effect; on the % scale 0 is the no-effect control and ±100 the full control effect; nearly all actives have a fitted effect of over 55% in size
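Cell growth measured by CellTiter-Glo luminescence after a minimum 48 h, 37 C compound exposure with 20 nM CPT in Tdp1-knockout DT40 cells stably expressing hTDP1, seeded 400/well; qHTS titration format.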
IL1B secr inh – inflammasome signaling inhibition, IL-1 beta readout. THP-1 LPS/ATP IL-1B secretion, AlphaLISA, 16 h; active compounds read low. activity change, % at 57.5 µM. 360,000 tested, 4.7% active; in the data active means activity change below about -50%; inconclusive means mostly about -30% to -49%; further: on the % scale 0 is the no-effect control and ±100 the full control effect
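Secreted IL-1B measured by AlphaLISA bead assay after 16 h compound exposure of THP-1 cells; compounds (final up to 57.5 uM) added 1 h before LPS (250 ng/mL) and ATP (1.25 mM) stimulation; lower signal means less secretion.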
ClpP mod – qHTS Assay for Activators of ClpP. 340,000 tested, 1.9% active. AID 651965, 2013. Potency, µM (series often up to 57.5 µM), for inactives: at the highest dose activity change, negative = active. ATP-dependent Clp protease proteolytic subunit (Bacillus subtilis (strain 168)), P80244. purified B. subtilis ClpP, FRET peptide cleavage, 20 min; active means well fitted falling curve with a large enough effect; inconclusive means small, poorly fitted or top-dose-only effect; inactive means no such curve, though single readings can be large or run the other way; further: potency means the concentration at half of the fitted maximal effect; the source files actives as falling curves though it sought activators and does not explain the sign; nearly all actives have a fitted effect of over 65% in size
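Purified B. subtilis ClpP, 10 microg/mL final in Tris/HCl pH8 with KCl, BSA, glycerol and Tween-20, cleaved an Abz/nitrotyrosine-quenched decapeptide. Fluorescence (ex 320, em 430) was read at 0 and 20 min at room temperature. Delta was normalized to 5.8 microM ADEP and DMSO/no-enzyme controls.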
DRD3 antagonist – antagonists of human D3 dopamine receptor. 360,000 tested, 2.5% active. AID 652054. max response, negative = inhibition, %. D3R cells, DiscoveRx beta-arrestin luminescence, antagonist mode; active compounds read low; in the data active means max response below about -50%; inconclusive means no clear call, values can overlap the other calls; further: on the % scale 0 is the no-effect control and ±100 the full control effect
Target sequence (P35462 whole entry, looked up): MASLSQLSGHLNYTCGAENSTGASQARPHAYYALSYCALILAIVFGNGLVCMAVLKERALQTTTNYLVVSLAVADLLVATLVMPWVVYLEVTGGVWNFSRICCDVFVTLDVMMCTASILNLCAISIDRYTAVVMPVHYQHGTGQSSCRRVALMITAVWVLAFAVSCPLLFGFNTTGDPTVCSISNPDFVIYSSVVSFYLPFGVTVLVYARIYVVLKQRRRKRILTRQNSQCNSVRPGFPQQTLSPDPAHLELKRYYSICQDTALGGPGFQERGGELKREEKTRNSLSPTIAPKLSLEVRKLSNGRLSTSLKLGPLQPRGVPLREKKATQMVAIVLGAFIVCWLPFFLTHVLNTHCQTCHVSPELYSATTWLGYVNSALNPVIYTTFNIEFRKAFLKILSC
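Cells expressing the human receptor were seeded at 1500 cells/well, incubated overnight at 37 degrees C in 5% CO2, then exposed to library compounds with dopamine controls for 90 minutes at 37 degrees C before luminescent detection.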
D3 ag – D3 dopamine receptor (human) agonism; max activation, %; 410,000 tested, 0.58% active; D3R DiscoveRx beta-arrestin cells, luminescence, 90 min; in the data active means max activation above about 30%; further: 0% is about no effect
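Agonist-mode cell screen: cells plated at 1500/well and incubated overnight at 37 °C, then exposed to library compounds for 90 min at 37 °C. Detection reagent was added for 30–60 min at room temperature, and luminescence was read.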
TDP1 cell noCPT – qHTS for Inhibitors of human tyrosyl-DNA phosphodiesterase 1 (TDP1): qHTS in cells in absence of CPT. 420,000 tested, 15% active. DT40 Tdp1-/- hTDP1 cells, no CPT, ATP luminescence, 48 h. Potency, µM (series often up to 46.2 µM), for the others: top-dose activity change, negative = growth inhibition, hits mostly inhibitors; further: potency means the concentration at half of the fitted maximal effect; on the % scale 0 is the no-effect control and ±100 the full control effect; nearly all actives have a fitted effect of over 55% in size
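Camptothecin absent (DMSO only). Human TDP1-complemented DT40 knockout cells, 400 cells/well, 37 °C for minimum 48 hr; ATP measured via CellTiter-Glo, 30 min dark incubation, luminescence.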
* hit, by the source's call; ? = inconclusive; · = no result given; ! = not confirmed by another sample. Unless noted, the call rests on the fitted dose curve; in most records, active means well fitted inhibition curve with a large enough effect; inconclusive means small, poorly fitted or top-dose-only effect; inactive means flat fitted curve, though single readings scatter.

SMILES	TDP1 cell CPT	IL1B secr inh	ClpP mod	DRD3 antagonist	D3 ag	TDP1 cell noCPT
COc1cc(C(=O)NC(=S)Nc2ccc(Cc3ccncc3)cc2)cc(OC)c1OC	?	-5	2%	55	6	?
COC(=O)c1cnn(-c2ccc(C(=O)Nc3ccc(C(C)=O)cc3)cc2)c1N	-3%	·	0%	·	-1	-12%
C=C(C)COc1ccc(-c2[nH]ncc2-c2ccc(Br)cc2)c(O)c1	4.6µM*	-100*	-3%	0	-4	5.2µM*
O=C(NCCc1ccccc1)c1ccc(NC(=O)C2CCCC2)cc1	-21%	-11	1%	-17	-6	-24%
Cc1ccc2c(CC(=O)Nc3ccc(S(=O)(=O)N4CCCCC4C)cc3)coc2c1C (configuration not stated)	?	·	-5%	·	1	?
O=S(=O)(O)CC(S)CS (configuration not stated)	8.4µM*	·	·	·	1	4.7µM*
CCCN(Cc1cccs1)C(=O)Nc1cc(C)ccc1OC	?	·	0%	·	0	16µM*
CCN(CC)CCNC(=O)c1ccc(Cl)c(S(=O)(=O)Nc2ccc(Cl)cc2)c1	-12%	-9	-1%	-56*	-18	-3%
Cc1cccc(/C=N/NC(=O)Cn2nnnc2N)n1	0%	0	1%	-11	7	-9%
COc1ccc(OC)c(CCNC(=O)CCn2nc(C)c3c(C)n(-c4ccccc4)nc3c2=O)c1	-1%	-14	-1%	-1	4	-5%
COc1ccc(N(C)C(=O)c2cc3c(s2)-c2ccc(Cl)cc2S(=O)(=O)C3)c(OC)c1	18µM*	-9	4%	12	4	?
COc1ccccc1CN1CCSCC1	-16%	-3	-2%	-22	-22	4%
Cc1cc(C)nc(N2CCCC(C(=O)Nc3ccc4nc(C)c(C)nc4c3)C2)n1 (configuration not stated)	?	-4	-21%	12	30	13µM*
Cn1c(=O)c2c(nc(CN3CCCCC3)n2Cc2c(F)cccc2Cl)n(C)c1=O	?	12	-1%	20	-1	23µM*
C#CCn1c(=NC(=O)c2cccs2)sc2cccc(OCC)c21	-25%	43	4%	1	-3	21µM*
CC(Cc1cccc(C(F)(F)F)c1)NCCOC(=O)c1ccccc1 (configuration not stated)	?	-22	0%	-99*	-81	18µM*!
CC(C)CCn1c(O)c(N=NC(=O)Cn2ccc(C(F)(F)F)n2)c2ccccc21	21µM*	6	0%	1	-13	23µM*
CCOc1ccc(S(=O)(=O)N(CC(=O)N2CCC(C(N)=O)CC2)c2ccc(F)cc2)cc1	-11%	-9	-5%	-2	-8	2%
CC1CCN(CCOc2ccccc2-c2ccccc2)CC1	11%	-28	1%	?	-30	?
Cc1ccc(NC(=O)c2c(C)nc3sc(C(=O)Nc4ccc(F)cc4)c(N)c3c2-c2ccccc2Cl)c(C)c1	?	·	3%	·	9	-8%
COc1ccc(OC)c(C(=O)CN2CCN(S(=O)(=O)c3ccc(Br)cc3)CC2)c1	-11%	-12	-5%	-18	-5	-18%
Cc1cccc(C(=O)NC2=NCCS2)c1	-5%	-13	·	3	3	-19%

Compound activity deposited in PubChem by National Center for Advancing Translational Sciences (NCATS).
